From PubChem BioAssay AID760 (NMMLSC, 2007)
About 360 (0.19%) of roughly 190,000 compounds were called active. Another 2% or so got no clear call; they are omitted. This is one part of a sample in which actives are shown more often than they occur. A number with no mark means an inactive call.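 How the source made its calls: active means GTP binding activity at least 20 points away from 100%, either lowered or raised; inconclusive means signal likely due to the compound's own green fluorescence; inactive means the rest.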

Each compound was assayed against Ras-related protein Rab-2A (Canis lupus familiaris) (UniProt P61105) (assay: modulators of GTP binding to Rab2A wildtype, primary screen, biochemical, dog, bead-based flow cytometry, multiplex (AID 760;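 further: 0% = beads with excess unlabeled GTP and 100% = no-compound control corrected for plate trend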)). Details: GST-Rab2 wt beads, Bodipy-GTP binding, at 10 µM.

| Compound | GTP binding activity |
| --- | --- |
| Nc1c(C(=O)O)cnn1-c1ccccc1 | 96% |
| C/C(=N\NC(=O)OC(C)(C)C)c1ccc[nH]1 | 98% |
| COc1cccc(CNC(=O)Cc2csc(Nc3nc(=S)[nH]c4ccccc34)n2)c1 | 93% |
| O=C(O)/C=C/c1cn(Cc2ccccc2)nc1-c1cccs1 | 127% [activator] (active) |
| CCN(CC(=O)NCc1cccs1)S(=O)(=O)c1ccc(NC(C)=O)cc1 | 96% |
| CCOC(=O)CN/C=C(\C#N)c1ccc(F)cc1 | 102% |
| Cc1ccccc1NCC(=O)N/N=C\c1ccc([N+](=O)[O-])s1 | 98% |
| O=C(NCc1ccccc1Cl)C1CCN(S(=O)(=O)N2CCOCC2)CC1 | 104% |
| CCC(O)C1CCN(Cc2cn(-c3ccc(OC)cc3)nc2-c2cccc(F)c2)CC1 (stereo not given) | 102% |
| Cc1ccc(NC(=O)Nc2cccc(C(F)(F)F)c2)nc1 | 103% |
| CCOC(=O)c1ccc(Nc2cc(C)nc3nc(C)nn23)cc1 | 98% |
| CC1COc2ccccc2N1C(=O)c1cccnc1Cl (stereo not given) | 99% |
| COc1ccc(CC(=O)N[C@@H](CCSC)c2nc3ccccc3[nH]2)cc1 | 99% |
| CSc1nsc(SC)c1NC(=O)OC1CCCCC1 | 31% (active) |
| COC(=O)C1=C(C)NC(=O)/C1=C/c1ccc(CNS(=O)(=O)c2ccc(C)cc2)o1 | 100% |
| CSCC(=O)N1CCCC(C(=O)c2cc(F)ccc2F)C1 (stereo not given) | 97% |
| O=C(N/C(=C\c1ccc(F)cc1)C(=O)N1CCCCCC1)c1ccccc1 | 98% |
| CCCCC(NC(=O)c1cccc(Br)c1)C(=O)O (stereo not given) | 93% |
| S=c1[nH]nc(Nc2ccccc2)s1 | 92% |
| O=C(CSc1ccc([N+](=O)[O-])cn1)Nc1ccc(N2CCOCC2)c(Cl)c1 | 96% |
| Cc1c(Br)ccc(NC(=O)COc2ccccc2C(N)=O)c1C | 102% |
| N/C(=N\OC(=O)COc1ccc([N+](=O)[O-])cc1)c1ccc(Br)cc1 | 98% |
| COc1cc(CN(C)Cc2nc3cc(C(F)(F)F)ccc3c(=O)[nH]2)ccc1OC(F)F | 94% |
| CC1(C)CC(=O)c2ccc(O)cc2O1 | 97% |
| O=C(NNC(=O)c1ccccc1[N+](=O)[O-])Nc1ccccc1C(F)(F)F | 101% |
